Test results taken from PubChem BioAssay (NCI).
Compounds without any hit were thinned out: in the full panel of roughly 79,000, 15% have a hit. Values without a mark were called inactive. No stated cut-off is given here; in the data, active means growth inhibition above about 70%; inactive means the rest.

assay: NCI Yeast Anticancer Drug Screen. Data for the rad50 strain (AID 155);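 further: 0% = growth of vehicle-only cultures of the same strain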; conditions: S. cerevisiae rad50 strain growth inhibition; at 50.0 µM; active compounds read high
Outline: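 Compounds were tested on a yeast strain with an engineered DNA damage repair alteration; the reported value is growth inhibition normalised to vehicle treatment.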

Compound	growth inhibition
COc1ccc(Cl)c2c(=O)c3ccc4c(c3[nH]c12)C(=O)c1ccccc1C4=O	21.8%
O=C1C(c2ccccc2)=C(c2ccccc2)/C1=C\c1ccc(Cl)cc1Cl	7.4%
COc1ccc(N=Cc2ccc(C=Nc3ccc(OC)cc3)cc2)cc1	23.2%
CN(C)CCNC(=O)c1cccc(C(=O)Nc2ccccc2)c1[N+](=O)[O-]	13.7%
COc1cccc(C2C3=C(COC3=O)Oc3cc4c(cc32)OCO4)c1 (stereo not given)	-41.1%
O=C1[C@H]2ON(c3ccccc3)C(c3ccc(Cl)cc3)[C@H]2C(=O)N1c1ccc(Cc2ccc(N3C(=O)[C@@H]4ON(c5ccccc5)C(c5ccc(Cl)cc5)[C@@H]4C3=O)cc2)cc1 (stereo not given in full)	1.75%
CCOC(=O)C1CSCN1C(C)=O (stereo not given)	-33.4%
CC(=O)OCC(OC(C)=O)C(OC(C)=O)C(/C=C/[N+](=O)[O-])OC(C)=O (stereo not given)	9.9%
CC(=O)Oc1cc2c3ccccc3ccc2c2ccccc12	13%
CCOC(=O)/C=C(\C)c1ccc(Cl)cc1	4.4%
O=C(O)C(O)(C1CCCCC1)C1CCC2CCC3CCCC1C32 (stereo not given)	5.4%
C=CCOC(=O)OCC=C	4%
Cc1cc(OC(C)C)cc(C)c1C(=O)OCC(C)N1CCCC1 (stereo not given)	11.8%
CSC(SC)C(OC(C)=O)C(OC(C)=O)C(OC(C)=O)C(COC(C)=O)OC(C)=O (stereo not given)	-11.7%
COC(=O)C1C(COS(C)(=O)=O)ON2CCC(OC)(OC)C12 (stereo not given)	4.85%
O=C(COc1ccc(F)cc1)OCCO	13.9%
Nc1ccnc(=O)[nH]1	-3.5%
CCNC(=O)N(C)Cc1ccc(Cl)cc1	-4%
CC1=C(C)OCC1	8.9%
O=C1OC2C3c4ccccc4C(c4c3ccc3ccccc43)C2O1 (stereo not given)	10.1%

Compound	growth inhibition
C=C1C(=O)O[C@@H]2/C=C(\C)CC/C=C(/C)CC[C@@H]12	45.8%
CC(=O)N(CCC(C)C)c1ccccc1	10.6%
CCOC(=O)c1cnc2c(cnn2C(C)C)c1NN	-15.6%
C(=NC12CC3CC(CC(C3)C1)C2)C1CCCCC1	-17.1%
Clc1ccc(N=C2c3ccccc3CN2c2ccc(Cl)cc2)cc1	-32.6%
COC(=O)C(=O)C(C(=O)C(=O)Nc1ccccc1C(N)=O)c1nc2ccc(C(=O)c3ccccc3)cc2[nH]c1=O (stereo not given)	-3.9%
Brc1cccc(N=NN2CCCC2)c1	14.7%
N/N=C(\N)SCCCCCCS/C(N)=N/N	-10.8%
CNS(=O)(=O)c1ccc(Br)cc1	-15.9%
O=C(O)c1ccc2ccccc2c1C(=O)O	6.4%
CN(C)CCN=C1Nc2ccccc2C(=O)N2CSCC12 (stereo not given)	-3.25%
Cc1cccc[n+]1C1CCc2ccccc2C1=O (stereo not given)	1.5%
CCOC(=O)C1=C(Nc2ccc(Cl)cc2Cl)OCC1=O	-12.3%
Cc1cc(C)n(/N=C/c2ccco2)c(=O)c1C#N	-20.3%
Cc1cc(C)cc(C(=O)N=C(c2ccncc2)c2nc(-c3ccccc3)oc2O)c1	-3.3%
O=C(NCc1ccncc1)Nc1ccc(Cc2ccc(NC(=O)NCc3ccncc3)cc2)cc1	-8.05%
COc1cc([N+](=O)[O-])c(F)cc1F	-0.05%
Cc1ccc(C(=O)N(Cc2ccccc2)Cc2ccccc2)cc1N=NN(C)C	-44.8%
CC1OC(C)(Cc2ccccc2)OC1C (stereo not given)	3.95%
C[Si](C)(C)N1N=NC2C(=O)N(c3ccccc3)C(=O)C21 (stereo not given)	-10.4%

assay: NCI Yeast Anticancer Drug Screen. Data for the mec2-1 strain (AID 157); conditions: S. cerevisiae mec2-1 strain, at 50.0 µM, active compounds read high
Outline: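 mec2-1 yeast strain, carrying an alteration in DNA damage repair or cell cycle control, was exposed to compounds; growth inhibition was measured relative to vehicle-treated controls.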

Compound	growth inhibition
COc1ccc(Cl)c2c(=O)c3ccc4c(c3[nH]c12)C(=O)c1ccccc1C4=O	-5.6%
O=C1C(c2ccccc2)=C(c2ccccc2)/C1=C\c1ccc(Cl)cc1Cl	-5.9%
COc1ccc(N=Cc2ccc(C=Nc3ccc(OC)cc3)cc2)cc1	2.25%
CN(C)CCNC(=O)c1cccc(C(=O)Nc2ccccc2)c1[N+](=O)[O-]	-12.6%
COc1cccc(C2C3=C(COC3=O)Oc3cc4c(cc32)OCO4)c1 (stereo not given)	-24.4%
O=C1[C@H]2ON(c3ccccc3)C(c3ccc(Cl)cc3)[C@H]2C(=O)N1c1ccc(Cc2ccc(N3C(=O)[C@@H]4ON(c5ccccc5)C(c5ccc(Cl)cc5)[C@@H]4C3=O)cc2)cc1 (stereo not given in full)	8.6%
CCOC(=O)C1CSCN1C(C)=O (stereo not given)	-20.6%
CC(=O)OCC(OC(C)=O)C(OC(C)=O)C(/C=C/[N+](=O)[O-])OC(C)=O (stereo not given)	3.65%
CC(=O)Oc1cc2c3ccccc3ccc2c2ccccc12	-9.5%
CCOC(=O)/C=C(\C)c1ccc(Cl)cc1	-18.6%
O=C(O)C(O)(C1CCCCC1)C1CCC2CCC3CCCC1C32 (stereo not given)	9.4%
C=CCOC(=O)OCC=C	-8.55%
Cc1cc(OC(C)C)cc(C)c1C(=O)OCC(C)N1CCCC1 (stereo not given)	-8.2%
CSC(SC)C(OC(C)=O)C(OC(C)=O)C(OC(C)=O)C(COC(C)=O)OC(C)=O (stereo not given)	11.4%
COC(=O)C1C(COS(C)(=O)=O)ON2CCC(OC)(OC)C12 (stereo not given)	11.1%
O=C(COc1ccc(F)cc1)OCCO	-20.9%
Nc1ccnc(=O)[nH]1	-11.7%
CCNC(=O)N(C)Cc1ccc(Cl)cc1	8.7%
CC1=C(C)OCC1	4%
O=C1OC2C3c4ccccc4C(c4c3ccc3ccccc43)C2O1 (stereo not given)	10.9%

Compound	growth inhibition
C=C1C(=O)O[C@@H]2/C=C(\C)CC/C=C(/C)CC[C@@H]12	52.2%
CC(=O)N(CCC(C)C)c1ccccc1	11.6%
CCOC(=O)c1cnc2c(cnn2C(C)C)c1NN	-9.05%
C(=NC12CC3CC(CC(C3)C1)C2)C1CCCCC1	-24.8%
Clc1ccc(N=C2c3ccccc3CN2c2ccc(Cl)cc2)cc1	-20.1%
COC(=O)C(=O)C(C(=O)C(=O)Nc1ccccc1C(N)=O)c1nc2ccc(C(=O)c3ccccc3)cc2[nH]c1=O (stereo not given)	20%
Brc1cccc(N=NN2CCCC2)c1	25.4%
N/N=C(\N)SCCCCCCS/C(N)=N/N	2.15%
CNS(=O)(=O)c1ccc(Br)cc1	-24.6%
O=C(O)c1ccc2ccccc2c1C(=O)O	-1.6%
CN(C)CCN=C1Nc2ccccc2C(=O)N2CSCC12 (stereo not given)	-1.95%
Cc1cccc[n+]1C1CCc2ccccc2C1=O (stereo not given)	10.7%
CCOC(=O)C1=C(Nc2ccc(Cl)cc2Cl)OCC1=O	-5.85%
Cc1cc(C)n(/N=C/c2ccco2)c(=O)c1C#N	-33.1%
Cc1cc(C)cc(C(=O)N=C(c2ccncc2)c2nc(-c3ccccc3)oc2O)c1	13.9%
O=C(NCc1ccncc1)Nc1ccc(Cc2ccc(NC(=O)NCc3ccncc3)cc2)cc1	-19.1%
COc1cc([N+](=O)[O-])c(F)cc1F	0.85%
Cc1ccc(C(=O)N(Cc2ccccc2)Cc2ccccc2)cc1N=NN(C)C	-39.5%
CC1OC(C)(Cc2ccccc2)OC1C (stereo not given)	-13.9%
C[Si](C)(C)N1N=NC2C(=O)N(c3ccccc3)C(=O)C21 (stereo not given)	-0.5%
